Data: the supplement of paper PMC3334620
In all, about 33,000 sequences were measured (“E-score (-0.5 to 0.5)”: median about -0.016, highest 2% from about 0.31 on). For the sample, the highest values were picked, then their nearest neighbours and some sequences at random.

Molecular target: Cst6 (UniProt P40535)
Assay: PBM E-score (8-mer binding enrichment) (E-score (-0.5 to 0.5)); higher = stronger / more preferred TF binding
Settings: protein concentration: 200 nM; construct: GST-DNA-binding domain
Method: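 Universal 'all 10-mer' protein binding microarrays (Agilent AMADID 015681) probed with GST-tagged S. cerevisiae TFs (full-length or DBD) made by in vitro transcription/translation (PURExpress), about 100-200 nM. Bound TF was detected with fluorescent anti-GST. Each ungapped 8-mer (which stands for itself and its reverse complement) is scored by the PBM enrichment score (E-score), a modified Wilcoxon-Mann-Whitney statistic from -0.5 to +0.5, computed with the Universal PBM Analysis Suite. Scale: above 0.35 generally sequence-specific binding.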

UniProt P40535, sequence (P40535 whole entry): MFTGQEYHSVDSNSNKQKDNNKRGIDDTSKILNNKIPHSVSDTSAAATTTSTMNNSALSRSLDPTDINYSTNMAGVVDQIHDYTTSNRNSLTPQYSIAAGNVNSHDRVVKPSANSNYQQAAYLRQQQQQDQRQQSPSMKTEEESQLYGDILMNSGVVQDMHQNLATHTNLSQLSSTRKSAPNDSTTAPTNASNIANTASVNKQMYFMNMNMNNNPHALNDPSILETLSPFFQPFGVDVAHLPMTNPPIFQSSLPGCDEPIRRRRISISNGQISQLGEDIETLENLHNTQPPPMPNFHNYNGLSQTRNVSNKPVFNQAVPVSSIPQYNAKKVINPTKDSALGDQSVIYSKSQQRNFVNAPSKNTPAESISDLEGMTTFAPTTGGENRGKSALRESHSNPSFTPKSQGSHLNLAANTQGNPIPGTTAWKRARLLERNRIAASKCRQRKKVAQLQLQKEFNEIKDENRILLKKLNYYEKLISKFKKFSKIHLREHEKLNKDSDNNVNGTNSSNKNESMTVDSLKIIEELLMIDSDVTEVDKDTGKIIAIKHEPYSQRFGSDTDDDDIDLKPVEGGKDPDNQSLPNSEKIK

Sequence	PBM E-score
ATTTCATG	0.00873
CGGCGCCC	0.143
ACGACGAG	-0.211
CCGCAGCA	0.0617
AGGACGCA	-0.209
GTGACGAA	0.454
AATGCCGA	0.041
CCAGGGCC	-0.39
GGACGGCA	0.25
GATATGAC	0.273
CGCGTCAG	0.0126
GCGCTGCA	-0.0118
CAGTGACC	-0.0895
CCTCATTC	-0.0459
ATGATGTG	0.333
ATGTAAAT	0.309
ATTTTACG	0.316
TATGATGA	0.337
TCATCACA	0.252
CAGGTTAG	-0.116
AAATTAAT	0.248
AAGTAATC	0.179
CCGGCGTA	-0.134
CAAACGTC	0.137
CCCAGGAA	-0.176

Sequence	PBM E-score
AGATGATA	0.211
AGCACCTA	-0.227
AATATGTG	0.25
ATCTTTAC	0.162
GGTTGCGA	-0.0447
AAAATTAA	0.115
AAGCGTGA	0.141
TATTTCAA	0.318
CTCATATA	-0.0189
AGTGAGAA	0.149
AGATGTCA	0.298
ACAAGATA	0.0758
GGTGTCTA	0.0529
CTACGTCA	0.493
CGTAGATC	0.143
ATTCACAC	0.134
CATACTCC	0.0426
ACGACGGA	0.0762
ACGTATGG	0.158
GAGACGAA	-0.099
CGACGGGC	0.0567
CTTATTAA	0.141
CTGACGAC	0.216
AGTTGCGA	0.0793
ACGCAATA	0.349

Sequence	PBM E-score
ACCCCTTG	-0.33
GAGACACA	-0.0694
GTCTGGGA	-0.281
TAATGAAA	0.261
GGCATCAC	0.227
GAAATTAA	0.334
GCGCGCGC	0.345
CACATCAC	0.217
AACGTCAC	0.488
GCGTAATA	0.296
AAGTAAGT	0.116
ATTAAATG	0.315
ACGTAAAG	0.306
AGTGCAGC	-0.108
CATGATGG	-0.0379
CCTCACTC	0.0262
TACATTAA	0.19
CCGTAACG	-0.0115
ACGTAGCC	-0.0377
AGTCCCCC	-0.43
ATGTGGGG	-0.237
CTCATGAG	0.079
ACGTCGAT	0.316
CTCTCAAG	-0.14
CGACTAAC	-0.0525

Sequence	PBM E-score
CACACGGC	0.293
GGTCATAA	0.213
GGGTGACC	-0.0338
AGCGGCAT	0.273
TGACGCCA	0.466
GTAATAGA	0.0316
ACTGACGA	0.201
CTGGTGTC	-0.119
ACAAGTTG	-0.0486
GCGGCGCC	0.376
GTTACGAA	0.16
TGACAACA	0.346
GACGTAGC	0.166
ATTCGATC	0.153
ATACGTCG	0.215
ACAAAAAC	0.104
CGTCATAA	0.476
CTGTAATA	0.108
TCTTAAGA	0.0388
AAACGTAG	-0.0946
CTTACATC	0.365
AATCTGAG	-0.0919
CGACGTAA	0.451
CTTAATGC	0.142
ACCGTCCC	-0.173

Sequence	PBM E-score
CGAACTAG	0.0382
TCATTAAA	0.352
CATTTATC	0.151
ACCGTCGG	-0.194
TTAGGCAA	-0.00879
AACGTCCT	-0.0138
AGGCTGCG	-0.225
GTAAGTCA	0.132
ACGCGTCA	0.381
AGTGCGTC	0.104
CTTGAAAA	0.216
AATAAATG	0.302
ATGGCGTC	0.311
GAAAAGCA	-0.0869
GATGACGA	0.463
AGACGGCC	-0.214
TAGGCAGA	0.0434
ACAAAAGT	0.164
ATGTGACC	0.0452
CATGTCAC	0.36
AACAGAAC	0.032
ACCCATGG	-0.144
AAAAGAGG	-0.121
CTCATCGA	-0.0055
ATTAAATC	0.212

Sequence	PBM E-score
CTGACGAA	0.29
CATACGGA	0.049
CCGTCCCC	-0.289
CATTTCCA	0.143
CCCGTCAA	-0.228
GTGACGTA	0.496
TAATTACA	0.277
CGTGATGA	0.297
ATGACATG	0.351
ATTTTAAA	0.308
CAGGCGTC	-0.00038
AACGTAGC	0.0195
ACTATATC	0.128
AATTATCA	0.356
CAATATAC	-0.0952
AGGGCAAT	-0.0329
CTGGACTA	-0.267
ATTGATGC	0.262
AAGTAAGC	0.0657
ACCGGTGC	-0.105
AATTCGCT	0.238
CATGTCAG	0.144
CCGCCGTC	0.206
CAACGTTG	0.31
AACGGCAA	0.251

Sequence	PBM E-score
ACTCATCA	0.00088
AGAAAAAT	0.17
CCCGGTGC	-0.264
CGTCACTC	0.445
AAAAATTA	0.333
GAGACATA	-0.00422
AAAGCGGC	0.151
CTGCGGCA	0.182
CCCTAGGA	-0.295
AGTCACTC	-0.033
TATAATCA	0.308
AATGATCC	0.026
ACGATGAA	0.154
AAATATTA	0.286
CCCAATCG	-0.0318
CTAATTTA	0.321
CATCATGG	0.249
CGATGTAA	0.117
AACTCGAG	-0.0652
ACGTAATC	0.484
CATGACAA	0.14
AGGAGACA	-0.0509
